Records with an inconclusive call do not appear. A call without a number means that no potency is given here. A number with no mark means an inactive call. Calls of active or inactive are those of the source. Calls come from the whole dose curve; as a rule, active = well fitted curve in the direction sought with a large enough effect; inconclusive = small, poorly fitted or top-dose-only effect, or another doubt; inactive = no such curve, though single readings can be large; an effect the other way counts as inactive or inconclusive.
Legend:
NIH3T3 = assay: qHTS assay to identify novel small-molecules to repurpose for Merkel cell carcinoma treatment (AID 1296009); conditions: MCC and control cell lines, CellTiter-Glo viability, 72 h; at 44.8 µM (top of the series) unless noted; note: nearly all actives have a fitted effect of over 60% in size
In short: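 CellTiter-Glo luminescence after 72 hr compound exposure at 37 degree celsius gave cell viability. Libraries NPC and MIPE were run as 8- and 11-point dose responses; RLUs normalized to DMSO (negative) and no-cell (cytotoxicity) controls.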

CAOV3 = assay: Primary qHTS to identify gynecologic anti-cancer compounds using libraries of approved drugs and bioactive compounds (AID 1345084); conditions: Gynecologic cancer cell panel viability, ATPlite luminescence, 48 h; series mostly up to 57.5 µM; note: nearly all actives have a fitted effect of over 55% in size; note: potency is the fitted concentration of half-maximal effect
In short: (§1)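 ATP-based viability (ATPlite), 1,000 cells/well, 16 h pre-incubation, 48 h compound at 37 C, 5% CO2, 15 min RT before read.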

CASKI = assay: as above; conditions: Gynecologic cancer cell panel viability, ATPlite luminescence, 48 h; series mostly up to 57.5 µM
In short: as §1

Es-2 = assay: as above; conditions: Gynecologic cancer cell panel viability, ATPlite luminescence, 48 h; series mostly up to 57.5 µM
In short: as §1

HeLa = assay: as above; conditions: Gynecologic cancer cell panel viability, ATPlite luminescence, 48 h; series mostly up to 57.5 µM
In short: as §1

Hek293T = assay: as above; conditions: Gynecologic cancer cell panel viability, ATPlite luminescence, 48 h, control line for the selectivity index; series mostly up to 57.5 µM
In short: as §1

JEG-3 = assay: as above; conditions: Gynecologic cancer cell panel viability, ATPlite luminescence, 48 h; series mostly up to 57.5 µM
In short: as §1

OV90 = assay: as above; conditions: Gynecologic cancer cell panel viability, ATPlite luminescence, 48 h; series mostly up to 57.5 µM
In short: as §1

SKOV3 = assay: as above; conditions: Gynecologic cancer cell panel viability, ATPlite luminescence, 48 h; series mostly up to 57.5 µM
In short: as §1

Tov-21-G = assay: as above; conditions: Gynecologic cancer cell panel viability, ATPlite luminescence, 48 h; series mostly up to 57.5 µM
In short: as §1

Tov112D = assay: as above; conditions: Gynecologic cancer cell panel viability, ATPlite luminescence, 48 h; series mostly up to 57.5 µM
In short: as §1

PA-1 = assay: as above; conditions: Gynecologic cancer cell panel viability, ATPlite luminescence, 48 h; series mostly up to 57.5 µM
In short: as §1

C33A = assay: as above; conditions: Gynecologic cancer cell panel viability, ATPlite luminescence, 48 h; series mostly up to 57.5 µM
In short: as §1

With `C/C=C(\C)C(=O)OC1C(C)C2(O)C3C=C(C)C(=O)C3CC(CO)=CC2C2C(C)(C)C12OC(C)=O` (centres undefined) the outcome (NIH3T3) was “inactive [at 17.4 µM]”, the Potency (CAOV3) was “inactive” and the outcome (CASKI) was “inactive”. The Potency (Es-2) was 112 nM (active), the Potency (HeLa) was “inactive” and the Potency (Hek293T) was “inactive”. The Potency (JEG-3) was “inactive”, the Potency (OV90) was “inactive” and the Potency (SKOV3) was “inactive”. The Potency (Tov-21-G) was “inactive” and the Potency (Tov112D) was “inactive”.

`O=C(Cc1ccc(Cl)cc1)Nc1cnccc1C(=O)O` was tested, and the outcome (NIH3T3) was “inactive”, the Potency (CAOV3) was “inactive” and the outcome (CASKI) was “inactive”. The Potency (Es-2) was “inactive”, the Potency (HeLa) was “inactive” and the Potency (Hek293T) was “inactive”. For the same molecule, the Potency (JEG-3) was “inactive”, the Potency (OV90) was “inactive” and the Potency (PA-1) was “inactive”. For the same molecule, the Potency (SKOV3) was “inactive”, the Potency (Tov-21-G) was “inactive” and the Potency (Tov112D) was “inactive”.

In the case of `N#Cc1cccc(-c2c[nH]c3ncnc(N4CCOCC4)c23)c1`, the outcome (NIH3T3) is reported as “inactive”, the Potency (CAOV3) is reported as “inactive” and the outcome (CASKI) is reported as “inactive”. The Potency (Es-2) was “inactive”, the Potency (HeLa) was “inactive” and the Potency (Hek293T) was “inactive”. For the same molecule, the Potency (JEG-3) was “inactive”, the Potency (OV90) was “inactive” and the Potency (PA-1) was “inactive”. For the same molecule, the Potency (SKOV3) was “inactive”, the Potency (Tov-21-G) was “inactive” and the Potency (Tov112D) was “inactive”.

In the case of `CC(C)(CC(=O)N1CCCC1)NCC(=O)N1C[C@@H](F)C[C@H]1C#N`, the outcome (NIH3T3) is reported as “inactive”, the Potency (C33A) is reported as “inactive” and the outcome (CASKI) is reported as “inactive”. For the same molecule, the Potency (Es-2) was “inactive”, the Potency (HeLa) was “inactive” and the Potency (Hek293T) was “inactive”. The Potency (JEG-3) was “inactive”, the Potency (OV90) was “inactive” and the Potency (PA-1) was “inactive”. For the same molecule, the Potency (SKOV3) was “inactive”, the Potency (Tov-21-G) was “inactive” and the Potency (Tov112D) was “inactive”.

`C[C@@H]1C[C@@H](O)[C@@]23CO[C@]2(CO)CCC[C@@H]3[C@@]12C[C@@H](c1ccoc1)OC2=O` was tested, and the outcome (NIH3T3) was “inactive”, the Potency (C33A) was “inactive” and the outcome (CASKI) was “inactive”. The Potency (Es-2) was “inactive”, the Potency (HeLa) was “inactive” and the Potency (Hek293T) was “inactive”. The Potency (JEG-3) was “inactive”, the Potency (OV90) was “inactive” and the Potency (PA-1) was “inactive”. The Potency (SKOV3) was “inactive”, the Potency (Tov-21-G) was “inactive” and the Potency (Tov112D) was “inactive”.

For `O=C(O)C1(c2ccc(-c3ccc(Cl)c(Cl)c3)c(F)c2)CC1`, the outcome (NIH3T3) was “inactive”, the Potency (C33A) was “inactive” and the outcome (CASKI) was “inactive”. The Potency (Es-2) was “inactive”, the Potency (HeLa) was “inactive” and the Potency (Hek293T) was “inactive”. For the same molecule, the Potency (JEG-3) was “inactive”, the Potency (OV90) was “inactive” and the Potency (PA-1) was “inactive”. The Potency (SKOV3) was “inactive”, the Potency (Tov-21-G) was “inactive” and the Potency (Tov112D) was “inactive”.

`FC(F)(F)c1nnc2c(Sc3ccccc3)nc3ccc(Cl)cc3n12` was tested, and the outcome (NIH3T3) was “inactive”, the Potency (C33A) was “inactive” and the outcome (CASKI) was “inactive”. The Potency (HeLa) was “inactive”, the Potency (Hek293T) was “inactive” and the Potency (JEG-3) was “inactive”. The Potency (OV90) was “inactive”, the Potency (PA-1) was “inactive” and the Potency (Tov-21-G) was “inactive”. The Potency (Tov112D) was “inactive”.

In the case of `C=C1C(O)CC2C(C(=O)O)=COC(OC3OC(CO)C(O)C(O)C3OC(=O)/C=C\c3ccc(O)cc3)C12` (centres undefined), the outcome (NIH3T3) is reported as “inactive [at 17.4 µM]”, the Potency (CAOV3) is reported as “inactive” and the outcome (CASKI) is reported as “inactive”. The Potency (Es-2) was “inactive”, the Potency (HeLa) was “inactive” and the Potency (Hek293T) was “inactive”. The Potency (JEG-3) was “inactive”, the Potency (OV90) was “inactive” and the Potency (PA-1) was “inactive”. For the same molecule, the Potency (SKOV3) was “inactive”, the Potency (Tov-21-G) was “inactive” and the Potency (Tov112D) was “inactive”.

For `O=C(Nc1ccccc1)Nc1ccc(-c2ccc(C(=O)C3CCCC3C(=O)O)cc2)cc1` (centres undefined), the outcome (NIH3T3) was “inactive”, the Potency (C33A) was “inactive” and the outcome (CASKI) was “inactive”. The Potency (Es-2) was “inactive”, the Potency (HeLa) was “inactive” and the Potency (Hek293T) was “inactive”. For the same molecule, the Potency (JEG-3) was “inactive”, the Potency (OV90) was “inactive” and the Potency (PA-1) was “inactive”. The Potency (Tov-21-G) was “inactive” and the Potency (Tov112D) was “inactive”.

In the case of `C=C1C(O)C(O)C2(CC3C(C)=CCC4C(C)(C(=O)O)CCCC34C)OC2C1O` (centres undefined), the outcome (NIH3T3) is reported as “inactive”, the Potency (C33A) is reported as “inactive” and the outcome (CASKI) is reported as “inactive”. For the same molecule, the Potency (Es-2) was “inactive”, the Potency (HeLa) was “inactive” and the Potency (Hek293T) was “inactive”. For the same molecule, the Potency (JEG-3) was “inactive”, the Potency (OV90) was “inactive” and the Potency (PA-1) was “inactive”. For the same molecule, the Potency (SKOV3) was “inactive”, the Potency (Tov-21-G) was “inactive” and the Potency (Tov112D) was “inactive”.

`COC(=O)C1C(c2ccc(O)cc2)C(C(=O)O)C1c1ccc(O)cc1` (centres undefined) was tested, and the Potency (C33A) was “inactive”, the Potency (CAOV3) was “inactive” and the outcome (CASKI) was “inactive”. For the same molecule, the Potency (Es-2) was “inactive”, the Potency (HeLa) was “inactive” and the Potency (Hek293T) was “inactive”. For the same molecule, the Potency (JEG-3) was “inactive”, the Potency (OV90) was “inactive” and the Potency (PA-1) was “inactive”. The Potency (SKOV3) was “inactive”, the Potency (Tov-21-G) was “inactive” and the Potency (Tov112D) was “inactive”.

`O=C(O)CCc1ccc(NCc2cccc3c2CCCN3CCOc2ccccc2)cc1F` was tested, and the outcome (NIH3T3) was “inactive”, the Potency (C33A) was “inactive” and the outcome (CASKI) was “inactive”. For the same molecule, the Potency (Es-2) was “inactive”, the Potency (HeLa) was “inactive” and the Potency (Hek293T) was “inactive”. The Potency (JEG-3) was “inactive”, the Potency (OV90) was “inactive” and the Potency (PA-1) was “inactive”. For the same molecule, the Potency (SKOV3) was “inactive”, the Potency (Tov-21-G) was “inactive” and the Potency (Tov112D) was “inactive”.

`CC1(C)CC[C@]2(C(=O)O[C@@H]3O[C@H](CO[C@@H]4O[C@H](CO)[C@@H](O)[C@H](O)[C@H]4O)[C@@H](O)[C@H](O[C@@H]4O[C@H](CO)[C@@H](O)[C@H](O)[C@H]4O)[C@H]3O)[C@H](O)C[C@]3(C)C(=CCC4[C@@]5(C)CC[C@H](O[C@@H]6OC[C@@H](O)[C@H](O)[C@H]6O)[C@@](C)(C(=O)O)C5CC[C@]43C)[C@@H]2C1` (some centres undefined) was tested, and the outcome (NIH3T3) was “inactive [at 9.27 µM]”, the activity change, negative = cytotoxicity (C33A) was -4.53% [at 11.6 µM] and the activity change, negative = cytotoxicity (CASKI) was 0.848% [at 11.6 µM]. It also gave an activity change, negative = cytotoxicity (Es-2) of 1.6% [at 11.6 µM], an activity change, negative = cytotoxicity (HeLa) of 2.79% [at 11.6 µM] and an activity change, negative = cytotoxicity (Hek293T) of 10.6% [at 11.6 µM]. For the same molecule, the activity change, negative = cytotoxicity (JEG-3) was -3% [at 11.6 µM], the activity change, negative = cytotoxicity (OV90) was 6.96% [at 11.6 µM] and the activity change, negative = cytotoxicity (PA-1) was 0.131% [at 11.6 µM]. The activity change, negative = cytotoxicity (Tov-21-G) was 3.95% [at 11.6 µM] and the activity change, negative = cytotoxicity (Tov112D) was -6.08% [at 11.6 µM].

With `CC(=O)Nc1cccc2c1c(Sc1ccc(Cl)cc1)c(C)n2CC(=O)O` the outcome (NIH3T3) was “inactive”, the Potency (Es-2) was “inactive” and the Potency (JEG-3) was “inactive”. For the same molecule, the Potency (SKOV3) was “inactive”.

`C/C=C/C1OC2=C(C(=O)OC2(C)O)C(O)C1O` (centres undefined) was tested, and the outcome (NIH3T3) was “inactive”, the Potency (C33A) was “inactive” and the outcome (CASKI) was “inactive”. For the same molecule, the Potency (Es-2) was “inactive”, the Potency (HeLa) was “inactive” and the Potency (Hek293T) was “inactive”. For the same molecule, the Potency (JEG-3) was “inactive”, the Potency (OV90) was “inactive” and the Potency (PA-1) was “inactive”. For the same molecule, the Potency (SKOV3) was “inactive”, the Potency (Tov-21-G) was “inactive” and the Potency (Tov112D) was “inactive”.

For `CC(=O)OC1C(O)/C(C)=C\C2C(OC(=O)c3ccccc3)C(C)CC2(OC(C)=O)C(OC(C)=O)C(C)/C=C/C(C)(C)C1OC(C)=O` (centres undefined), the outcome (NIH3T3) was “inactive [at 17.4 µM]”, the Potency (C33A) was “inactive” and the outcome (CASKI) was “inactive”. For the same molecule, the Potency (Es-2) was “inactive”, the Potency (HeLa) was “inactive” and the Potency (Hek293T) was “inactive”. The Potency (JEG-3) was “inactive”, the Potency (OV90) was “inactive” and the Potency (PA-1) was “inactive”. The Potency (SKOV3) was “inactive”, the Potency (Tov-21-G) was “inactive” and the Potency (Tov112D) was “inactive”.

Source: PubChem BioAssay (NCATS)
